# Compound activity as filed in PubChem BioAssay.
# Compounds with a hit are over-represented: about 27% of the library has one in this group of screens.
# sEH inh – blocks human soluble epoxide hydrolase activity; inhibition, % at 2 µM; P34913; hit rate 0.34% among 91,000; recombinant human sEH enzymatic activity assay; AID 707; in the data active = inhibition above about 80%
# Target sequence (P34913 whole entry, looked up): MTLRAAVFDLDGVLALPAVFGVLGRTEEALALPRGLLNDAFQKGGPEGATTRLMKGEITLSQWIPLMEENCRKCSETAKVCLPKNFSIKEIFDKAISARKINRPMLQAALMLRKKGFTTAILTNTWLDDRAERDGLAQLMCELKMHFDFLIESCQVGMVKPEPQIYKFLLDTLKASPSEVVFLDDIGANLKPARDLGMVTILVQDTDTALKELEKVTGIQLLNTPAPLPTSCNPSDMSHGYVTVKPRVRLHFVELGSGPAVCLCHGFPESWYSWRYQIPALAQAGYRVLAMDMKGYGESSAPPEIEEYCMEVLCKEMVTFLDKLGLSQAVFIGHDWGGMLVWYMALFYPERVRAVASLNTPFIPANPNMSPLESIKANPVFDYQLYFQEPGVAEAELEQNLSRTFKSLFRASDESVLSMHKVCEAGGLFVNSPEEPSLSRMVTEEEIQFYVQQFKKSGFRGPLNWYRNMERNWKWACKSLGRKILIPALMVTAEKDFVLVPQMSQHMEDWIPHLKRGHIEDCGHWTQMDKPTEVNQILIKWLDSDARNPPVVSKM
# CYP2C9 activ – increases human cytochrome P450 2C9 activity; hit rate 1.4% among 96,000; P11712; recombinant CYP2C9, luciferin-H conversion, luminescence; stronger effect = higher value; factor 1 = untreated enzyme, 0 = blocked; AID 1024; activation factor at 5 µM;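 active = activation factor of 2 or more for CYP2C9 at a 5 µM dose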;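 note: 0 = sulfaphenazole-blocked wells and 1 = vehicle-only wells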
# sEH act – activators of human soluble epoxide hydrolase | activation, % at 2 µM | hit rate 0.04% among 91,000 | purified human sEH enzymatic activity, activator screen; in the data active = activation above about 37%
# CYP2C19 activ – increases human CYP2C19 enzyme activity; recombinant CYP2C19, luciferin-H EGE luminescence; stronger effect = higher value; 0 = fully inhibited enzyme, 1 = untreated enzyme; activation factor at 5 µM; 96,000 tested, under 10 active; AID 1025;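 active = activation factor of at least 2 at 5 µM in the primary screen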;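 note: 0 = wells with 2.5 mM tranylcypromine and 1 = vehicle-only wells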
# CYP2C19 inhib – blocks human cytochrome P450 2C19; inhibition, % at 5 µM; P33261; CYP2C19 Supersomes, luciferin-H EGE luminescence, 30 min; hit rate 21% among 96,000; AID 778;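 active = CYP2C19 inhibition above a set limit at 5 µM in the primary screen, cut at about 50% in these data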;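 note: plate controls were negative control wells for no effect and 2.5 mM tranylcypromine positive control for full effect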
# CYP2C9 inh – human CYP2C9 inhibition. inhibition, % at 5 µM. P11712. CYP2C9 Supersomes, luciferin-H conversion, luminescence. hit rate 20% among 96,000;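 active = blocking of liver enzyme CYP2C9 beyond about 50% at 5 µM, limit read from the data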
# An asterisk follows results filed as active; . = not tested or not shown.
SMILES,sEH inh,CYP2C9 activ,sEH act,CYP2C19 activ,CYP2C19 inhib,CYP2C9 inh
OC(CC1CC12c1ccccc1-c1ncccc12)(c1ccccc1)c1ccccc1 (stereo not given),-9.7,0,9.8,0.1,92.5*,96.9*
Cc1cc2occ(CC(=O)NC3=NCCS3)c2cc1C(C)C,0.0,1.2,-0.1,0.7,26.3,-19.9
Cc1cccc(NS(=O)(=O)c2ccc(C)c(C(=O)OCC(=O)Nc3cc(C)on3)c2)c1,53.2,0.1,-52.0,0.1,89.4*,94.0*
O=C(NCc1ccccc1)c1ccc2nc(-c3ccco3)c(-c3ccco3)nc2c1,4.3,0.2,-9.6,0.6,36.2,77.2*
COC(=O)C(NC(=O)c1ccco1)(Nc1cc(C)ccn1)C(F)(F)F (stereo not given),4.8,.,-7.1,.,.,.
CCC(=O)Nc1ccc2c(c1)ncn2-c1ccc(OC)cc1,16.1,.,-11.4,.,.,.
COc1cc(NC(=O)c2cccs2)ccc1NC(=O)c1ccco1,4.7,0.3,-4.4,0.8,25.0,73.9*
O=C(CNCCC1=CCCCC1)Nc1ccccc1N1CCCCC1,-1.5,0.1,3.5,0.1,92.6*,86.4*
OCCOCCNc1ncnc2sc(-c3ccccc3)cc12,4.8,0.4,-2.8,0.4,63.5*,59.2*
O=S(=O)(NCc1ccc2c(c1)OCO2)c1cnc[nH]1,-4.2,0.1,4.8,0.3,69.9*,92.3*
O=C(N/N=C/c1cccc(Oc2ccccc2)c1)c1cccc(Br)c1,8.1,0.5,-8.8,0.6,41.8,53.3*
CC(=O)C1=C(C)Nc2ncnn2C1c1ccc(Cl)cc1 (stereo not given),11.3,0.4,-8.7,0.4,63.8*,59.3*
CCOC(=O)N1CCN(c2nc(-c3cccs3)cc(C(F)(F)F)n2)CC1,2.3,0.9,0.6,0.9,8.1,6.7
CCOC(=O)c1cc2sc(C)cc2n1CC(=O)Nc1ccc2c(c1)OCCO2,-4.9,0.9,8.0,0.6,35.8,8.6
CCOC(=O)N1CCC(NC(=O)CSCc2cnn(-c3ccccc3)c2-n2cccc2)CC1,66.4,0.5,-67.0,0.4,57.2*,51.4*
COc1ccc(C2CC(C(F)(F)F)n3nc(C(=O)O)c(Br)c3N2)cc1 (stereo not given),1.9,1.1,0.0,1.1,-9.7,-5.0
COc1ccc(Cc2nc(-c3ccc(-n4cccc4)cc3)no2)cc1OC,.,0.9,.,1.1,-9.2,14.4
COn1c(SCc2ccc(C)cc2C)nc2ccccc2c1=O,-0.5,0.1,3.4,0.3,73.0*,93.3*
CC(=O)N(c1ccc2oc(=O)sc2c1)S(=O)(=O)c1ccccc1,16.5,0.9,-16.3,0.4,64.7*,14.3
COCCCNC(=O)c1c(N)n(/N=C/c2cccs2)c2nc3ccccc3nc12,.,0.3,.,0.5,48.4,67.2*
CC1CC(N(C(=O)c2ccccc2Cl)c2ccccc2)c2ccccc2N1 (stereo not given),7.0,0.9,-8.0,0.9,7.2,9.5
N#Cc1ccc(-n2nccc2-c2cnc3n(c2=O)CCS3)cc1,-4.9,0.8,3.1,0.1,92.0*,23.8
C=CCNc1nc(Nc2ccc(OC)cc2)nc(OCC)n1,1.9,1,-1.7,0.9,9.6,3.0
CC(C)OP(=O)(c1ccc(N(C)C)cc1)C(O)c1ccccc1 (stereo not given),9.6,1.1,-9.7,0.6,38.7,-5.9
O=C(C1CCCN(S(=O)(=O)c2cccnc2)C1)N1CCN(c2ccccn2)CC1 (stereo not given),-17.3,0.4,16.2,0.9,9.1,63.1*
SMILES,sEH inh,CYP2C9 activ,sEH act,CYP2C19 activ,CYP2C19 inhib,CYP2C9 inh
Cc1cccc(NC(=S)NN(Cc2ccccc2)c2ccccc2)c1C,-13.6,0.7,14.5,0.8,16.2,29.0
COc1ccc(Nc2oc(-c3cccs3)nc2C#N)cc1,5.8,0.8,-7.2,0.7,27.7,16.7
O=C(Nc1ccc2c(c1)OCO2)c1cccc2c1C(=O)N(Cc1cccnc1)C2,.,0.2,.,0.7,34.1,76.9*
CCN1CNC(=S)N(c2cc(C)ccc2C)C1,0.1,1.1,0.5,1,-3.1,-6.6
COc1ccc(OC)c(NC(=O)CCN2CCN(Cc3ccccc3)CC2)c1,2.0,0.9,-1.4,0.9,13.8,5.2
Clc1ccccc1CSc1nnc(-c2ccncc2)o1,-17.9,0.1,16.5,0.1,95.0*,89.7*
COCCOC(=O)c1[nH]c2c(c1C)C(=O)CC(c1ccco1)C2 (stereo not given),.,0.3,.,0.5,46.7,72.3*
Fc1cccc(NCc2ccoc2)c1,.,1,.,1,-3.1,-2.5
Cc1ccc(C(=O)COc2nc(C)cc(C)c2C#N)cc1,-7.8,0.8,6.2,0.6,40.5,17.0
CC(C)/C=C1\CCCCC1N(C)C(=O)NC(C)C (stereo not given),-0.2,0.7,-0.2,0.4,58.5*,34.6
COc1ccc(C(C(=O)NCc2ccccc2)N(Cc2ccc3c(c2)OCO3)C(=O)c2cnccn2)cc1 (stereo not given),3.0,0.1,-1.1,0.1,93.9*,94.2*
O=C(NCCc1ccccc1)C1CCCN(S(=O)(=O)c2cccc3nonc23)C1 (stereo not given),68.5,0.9,-68.1,0.9,6.9,9.7
CSc1nc2ccc(NC(=O)CSc3nnc(N)s3)cc2s1,4.5,0.3,-2.8,1,1.6,70.7*
COc1cccc(CNS(=O)(=O)c2cc(Br)cc3c2N(C(C)=O)C(C)C3)c1 (stereo not given),-3.5,2.1*,3.1,0.3,74.3*,-109.8
COc1cccc(OCCn2cc(C(=O)c3ccco3)c3ccccc32)c1,-6.9,0,9.5,0.1,86.0*,98.4*
O=C(CCCOc1ccccc1)Nc1nncs1,-11.1,0.2,10.7,0,97.0*,82.6*
CCc1ccc(NC(=O)C(C)Nc2ccc(S(=O)(=O)NC(C)=O)cc2)cc1 (stereo not given),1.5,0.9,0.1,0.9,10.6,10.3
Cc1ccc(S(=O)(=O)N2CCC(C(=O)N[C@H](C(=O)N3CCN(C)CC3)C(C)C)CC2)cc1,6.2,0.9,-3.4,0.9,9.7,9.2
Cc1ccc(S(=O)(=O)Nc2ccc(-c3nc4cc(NS(=O)(=O)c5ccc(C)cc5)ccc4o3)cc2)cc1,-7.0,0,6.7,0.2,80.9*,96.7*
O=C(COC(=O)c1cccc(S(=O)(=O)N2CCOCC2)c1)Nc1nc(-c2ccccc2Cl)cs1,-0.9,0.3,2.8,0.3,66.6*,73.5*
Cc1n[nH]c(C)c1N1C(=O)c2cccc3c(N4CCCCCC4)ccc(c23)C1=O,14.5,0,-13.9,0.2,83.0*,96.8*
CC(=O)N(Cc1cc2cc(C)c(C)cc2n2nnnc12)CC1COCCO1 (stereo not given),-9.4,1,10.8,0.8,24.6,4.4
COC(=O)c1cccc(N(C(=O)CNC(=O)c2ccco2)C(C(=O)NC2CCCC2)c2ccco2)c1 (stereo not given),-16.6,0.4,13.7,0.7,25.2,64.4*
CC1=C(C(=O)OCc2ccccc2)C(c2ccco2)C2=C(CC(C)(C)CC2=O)N1 (stereo not given),2.1,0.3,0.9,0.4,62.7*,67.4*
